Assay outcomes deposited in PubChem by National Center for Advancing Translational Sciences (NCATS).
ALOX15B inhib = qHTS Assay for Inhibitors of 15-hLO-2 (15-human lipoxygenase 2). 0.56% of 110,000 active. Polyunsaturated fatty acid lipoxygenase ALOX15B (Homo sapiens), O15296. purified 15hLO-2, xylenol orange hydroperoxide absorbance. AID 881, 2007. Potency, µM (highest dose often 57.1 µM), without a hit: top-dose activity change, negative = inhibition, usual class: inhibitors; note: nearly all actives have a fitted effect of over 60% in size
Target sequence (O15296 whole entry, looked up): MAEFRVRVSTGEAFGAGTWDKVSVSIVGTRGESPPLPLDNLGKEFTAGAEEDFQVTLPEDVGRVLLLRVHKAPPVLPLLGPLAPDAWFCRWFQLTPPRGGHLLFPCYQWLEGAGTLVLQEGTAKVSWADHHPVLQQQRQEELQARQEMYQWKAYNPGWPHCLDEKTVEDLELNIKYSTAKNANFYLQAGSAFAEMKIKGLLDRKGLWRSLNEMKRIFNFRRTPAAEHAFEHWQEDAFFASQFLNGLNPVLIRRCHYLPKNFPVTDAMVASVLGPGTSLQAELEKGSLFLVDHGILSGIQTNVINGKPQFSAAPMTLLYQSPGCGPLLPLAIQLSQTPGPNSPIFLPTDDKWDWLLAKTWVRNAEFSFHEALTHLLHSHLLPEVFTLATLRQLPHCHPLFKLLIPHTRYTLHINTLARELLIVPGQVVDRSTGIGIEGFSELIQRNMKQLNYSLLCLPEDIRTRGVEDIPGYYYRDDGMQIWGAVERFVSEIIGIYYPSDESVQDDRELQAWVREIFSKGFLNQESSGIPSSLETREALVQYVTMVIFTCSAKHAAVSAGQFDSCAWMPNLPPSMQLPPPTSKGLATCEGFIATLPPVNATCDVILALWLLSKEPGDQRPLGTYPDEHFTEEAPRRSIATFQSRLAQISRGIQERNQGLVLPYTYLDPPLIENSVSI
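Enzyme 50 nM, AA 45 uM, 25 mM Hepes pH 7.5 + 0.01% Triton X-100; cpd preinc 15 min RT, rxn 90 min RT; stop/detect with 200 uM XO + 300 uM Fe(II) in 50 mM H2SO4, 30 min; A573/A405.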
12-hLO inh = qHTS Assay for Inhibitors of 12-hLO (12-human lipoxygenase). Polyunsaturated fatty acid lipoxygenase ALOX12 (Homo sapiens), P18054. purified 12-hLO, xylenol orange hydroperoxide absorbance. Potency, µM (doses to about 57.1 µM), for the others: at the highest dose activity change, negative = inhibition, actives largely listed as inhibitors. 0.12% of 150,000 active. AID 1452, 2008; note: nearly all actives have a fitted effect of over 55% in size
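Lipoxygenase turnover measured by absorbance at 573 and 405 nm after Fe-XO development. Human 12hLO 150 nM, arachidonate 40 uM, pH 7.0 Hepes buffer with detergent; 15 min compound preincubation, 30 min reaction.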
The depositor's hits bear a star; u = inconclusive; x = no result shown; [ ] = remark or other dose. The full list was thinned out, with hits kept by preference. Calls come from the whole dose curve; as a rule, active = well fitted curve in the direction sought with a large enough effect; inconclusive = small, poorly fitted or top-dose-only effect, or another doubt; inactive = no such curve, though single readings can be large; an effect the other way counts as inactive or inconclusive. % is set by controls: 0 for no effect and ±100 for the full control effect; potency is the fitted concentration of half-maximal effect.

SMILES	ALOX15B inhib	12-hLO inh
CCCCCCCCCCCCCCCCCCNC(=O)OC[C@@H](COP(=O)([O-])OCC[n+]1ccsc1)OC	-23%	2%
O=C(NNc1nc2ccccc2nc1C(F)(F)F)c1ccccc1	x	4%
CN1CCC[C@@H]1c1cccnc1.O=C(O)c1ccccc1O.O=C([OH2+])c1ccccc1O.O=C([OH2+])c1ccccc1O.[Mn]	-1%[11.4 µM]	3%[11.4 µM]
CCOc1ccc(CNc2ccc(N3CCCC3)cc2)cc1	5µM*	-29%
COc1ccc(-c2oc3ccccc3c(=O)c2O)cc1	u	-5%
O=[N+]([O-])c1ccccc1C1Nc2cccc3cccc(c23)N1	u	-3%
Nc1ccc(N(c2ccccc2)c2ccc(N)cc2)cc1	0.63µM*	-29%
CN(C)c1ccc(C=Nc2ccc(N(C)C)cc2)cc1	x	-15%
FC(F)(F)c1cc(CO[C@@H]2CCCN[C@H]2c2ccccc2)cc(C(F)(F)F)c1	33%	-2%
C[N+](C)(C)CCN(Cc1cccs1)c1ccccn1	-15%[11.4 µM]	-5%[11.4 µM]
Cc1ccc(S(=O)(=O)NNc2ccccc2)cc1	u	16µM*
O=C(/C=C\c1ccc(O)c(O)c1)OCCc1ccccc1	13µM*	u
CC(=O)N1CCN(c2ccc(NCc3ccc(F)cc3)cc2)CC1	25µM*	u
Cc1ccc(S(=O)(=O)N(CC(=O)O)Cc2cccc(C)c2)cc1	x	0%
CC(CC1C(C#N)=C(N)SC(N)=C1C#N)c1ccccc1 (stereo not given)	20µM*	-7%
CCSC1=N/C(=C\c2cccc(F)c2)C(=O)S1	x	-1%
COc1cccc(CNc2ccc(N3CCCCC3)cc2)c1OC	25µM*	-22%
CCOC(=O)CSc1nnc(CNc2cccc(Cl)c2)n1-c1ccccc1	-2%	-10%
